Screens deposited in PubChem BioAssay by National Center for Advancing Translational Sciences (NCATS).
The list is not random: actives were taken first. Their share in the collection is about 5.5%.
uPA surface inh = blocks generation of uPA at the cell surface; cell surface uPA generation assay, qHTS; Potency, µM (highest dose often 38.3 µM), without a hit: at the highest dose activity change, negative = inhibition, actives largely listed as inhibitors; 0.31% of 330,000 active; active = well fitted inhibition curve with a large enough effect; inconclusive = small, poorly fitted or top-dose-only effect; inactive = no such curve, though single readings can be large or run the other way; tested in mouse RAW 264.7 cells; note: % is set by controls: 0 for no effect and ±100 for the full control effect; nearly all actives have a fitted effect of over 55% in size
RORgamma inh = blocks mouse ROR gamma transcriptional activity; P51450; Drosophila S2 Gal4-RORgamma UAS-luciferase reporter, 20 h; Potency, µM (series often up to 53.6 µM), for the others: at the highest dose activity change, negative = inhibition, actives largely listed as inhibitors; 5.4% of 310,000 active; AID 2551; note: % is set by controls: 0 for no effect and ±100 for the full control effect; nearly all actives have a fitted effect of over 60% in size
Target sequence (P51450 whole entry, looked up, the tested form may be a part): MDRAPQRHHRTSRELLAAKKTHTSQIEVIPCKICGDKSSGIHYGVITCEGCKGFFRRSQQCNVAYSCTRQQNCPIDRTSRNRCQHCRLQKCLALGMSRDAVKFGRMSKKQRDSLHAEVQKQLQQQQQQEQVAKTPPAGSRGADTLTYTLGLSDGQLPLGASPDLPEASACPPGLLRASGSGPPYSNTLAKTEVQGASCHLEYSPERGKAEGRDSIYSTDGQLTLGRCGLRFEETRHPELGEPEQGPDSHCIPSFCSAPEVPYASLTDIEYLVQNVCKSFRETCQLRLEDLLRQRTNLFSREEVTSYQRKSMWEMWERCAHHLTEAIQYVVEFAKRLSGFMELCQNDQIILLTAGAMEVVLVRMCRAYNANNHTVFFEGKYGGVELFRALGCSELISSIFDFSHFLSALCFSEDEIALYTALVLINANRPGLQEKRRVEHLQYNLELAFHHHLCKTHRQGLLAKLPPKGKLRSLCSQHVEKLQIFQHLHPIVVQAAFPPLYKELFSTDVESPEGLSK
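Stably transfected Drosophila Schneider cells are the test system, with ROR gamma fused to Gal4 and luciferase under UAS control; luminescence is read after 20 hr of 700 uM copper sulfate induction at ambient temperature.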
Integrin act MD = activates integrin-mediated alleviation for muscular dystrophy. Potency, µM (top dose mostly 38.3 µM), for the others: at the top dose activation, most hits filed as activators. alpha7betagal myoblasts, beta-gal FDG fluorescence, 48 h. 0.064% of 350,000 active;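 note: 100% = response of the positive control SU9516; nearly all actives have a fitted effect of over 60% in size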
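alpha7betagal+/- myoblasts (passage 13, 250/well) treated 48 h at 37C with compounds at 1:260 dilution of DMSO stock. Lysed, then beta-galactosidase activity read as FDG fluorescence (ex 480/em 540) after 30 min, with pre-read for autofluorescence.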
BCR signal inh = inhibitors of chronic active B-cell receptor signaling | ABC-DLBCL IkBa-CBG/CBR reporter, luminescence ratio, 4 h | Potency, µM (top dose mostly 46.1 µM), without a hit: at the top dose activity change, negative = inhibition, usual class: inhibitors | 0.05% of 340,000 active | AID 493014; active = well fitted inhibition curve with a large enough effect in the signal ratio, with a control signal flat, not every such curve was filed as active; inconclusive = small, poorly fitted or top-dose-only effect, or effect the other way, or a change in a side signal; the % refers to the signal ratio;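 note: plate controls were basal doxycycline-induced cells for no effect and cells given 10 µM MG132 for full effect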
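Cell line TMD8 (human ABC DLBCL), stably expressing tet-inducible CBG68-IkBa fusion and CBR; IMDM/0.5% FBS; cpd up to 46 uM; dox induction, 4 h, 37C/5% CO2; dual luminescence; green/red ratio; MG132 control.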
VP16 counter = inhibits Gal4-VP16 luciferase reporter, ROR gamma counter-screen; 3.5% of 310,000 active; Potency, µM (series often up to 53.6 µM), for the others: top-dose activity, negative = inhibition, actives largely listed as inhibitors; Drosophila S2 Gal4-VP16 UAS-luciferase, luminescence, 20 h; AID 2546;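 note: Gal4-VP16 expression switched on by copper sulfate through the metallothionein promoter; % is set by controls: 0 for no effect and ±100 for the full control effect; nearly all actives have a fitted effect of over 50% in size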
Mito fusion yeast = mitochondrial division inhibition or fusion activation; S. cerevisiae fusion-defective mutant growth rescue, CellTiterGlo 48 h; Potency, µM (doses to about 46.1 µM), inactives show at the highest dose growth rescue (activation), hits mostly activators; 0.23% of 320,000 active; note: % of control where 0% means no effect; nearly all actives have a fitted effect of over 45% in size
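Read-out: ATP-based luminescence (CellTiterGlo, 10 min ambient) reporting growth of fusion-defective ts yeast after 48 hours at 37C on glycerol/ethanol YPEG medium in the presence of compound.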
* hit, by the source's call; ? = inconclusive; nt = no result shown; [ ] = dose if it differs, or a comment. Unless noted, calls come from the whole dose curve; as a rule, active = well fitted curve in the direction sought with a large enough effect; inconclusive = small, poorly fitted or top-dose-only effect, or another doubt; inactive = no such curve, though single readings can be large; an effect the other way counts as inactive or inconclusive. Potency is the fitted concentration of half-maximal effect.

SMILES	uPA surface inh	RORgamma inh	Integrin act MD	BCR signal inh	VP16 counter	Mito fusion yeast
COc1ccccc1N1CCN(CCCn2c(=S)[nH]c3ccccc3c2=O)CC1	-2.5%	12.6µM*	-37.1%	-6.3%	?	-11.1%
COc1ccc(C(=O)NNC(=O)C(=O)Nc2ccc(C)cc2)cc1	-0.2%	-31.3%	-7.1%	?	-11.6%	-1.3%
O=C(CCl)Nc1ccc(N=Nc2ccccc2)cc1	14.1µM*	?	-66.2%	?	?	21.8%
CC(C)(C)c1nnc(NC(=O)c2cccs2)s1	?	17.8µM*	12.5%	5.0%	?	19.5%
O=C(NCCCN1CCCCCC1)[C@@H](c1ccccc1)C1CCCCC1	nt	1.2%	nt	nt	0.7%	nt
C[n+]1cccc2cccc([O-])c21	7.9%	-13.0%	-2.3%	7.6%	1.9%	-2.3%
O=C(CNc1ccccc1)N/N=C/c1c(O)ccc2ccccc12	?	1.58µM*	-51.1%	1.2%	2.82µM*	-2.8%
O=C([O-])[C@@H]1[O][Sb+]([O][Sb+]2[O][C@H]([C@H](O)CO)[C@H](O)[C@H](C(=O)[O-])[O]2)[O][C@H]([C@H](O)CO)[C@@H]1O	nt	1.0%	nt	nt	-3.6%	nt
CCN(C(=O)CCS(=O)(=O)c1cccc2nonc12)c1ccc(F)cc1	0.4%	8.3%	6.1%	9.0%	-12.3%	-0.1%
COc1cc(C(=O)NC2CCCc3c2cnn3-c2ccccc2F)cc(OC)c1OC (stereo not given)	-7.7%	-36.3%	-67.5%	-4.0%	5.01µM*	-2.8%
COc1ccc(C(=O)n2cnc3ccccc32)cc1	-4.0%	-10.7%	-38.4%	-4.2%	18.1%	2.8%
NC(=O)c1nn2c(C(F)(F)F)cc(-c3ccc(Br)cc3)nc2c1Cl	nt	nt	nt	-4.5%	nt	nt
CCOC(=O)[C@@H]1[C@H]2COc3ccccc3[C@@H]2N2C(=O)N(c3ccccc3)C(=O)[C@@]12C	-14.5%	12.6µM*	13.4%	4.5%	-24.2%	1.1%
COc1ccc(NC(=O)CSc2nc3ccccc3c(=O)n2CCC(=O)NC2CCCCC2)c(OC)c1	nt	nt	nt	6.6%	nt	nt
C/C(=N\Nc1nc2ccccc2nc1C)c1ccccc1O	-4.3%	0.224µM*	4.9%	-0.1%	2µM*	-4.0%
CC(=O)c1cccc(NC(=O)CSc2nc(=O)n(Cc3ccco3)c3c2CCC3)c1	nt	nt	nt	6.2%	nt	nt
Cc1cccc(OCc2nnc(SCC(=O)N3c4ccccc4CC3C)n2C)c1C (stereo not given)	-1.2%	?	-38.2%	?	14.1µM*	18.2%
CN(C)S(=O)(=O)c1cccc(NC(=S)N/N=C/c2cc(Br)ccc2O)c1	5.8%	1.4%	-29.7%	?	-8.2%	5.1%
Cc1ccccc1-n1c(Cc2cccs2)n[nH]c1=S	-3.5%	1.41µM*	?	-6.6%	?	-8.5%
CN1CCCC(OC(=O)c2ccc(C#N)cc2)C1 (stereo not given)	10.0%	-4.9%	3.5%	-1.6%	-4.0%	-3.7%
Cc1ccc(S(=O)(=O)/N=C2/NC(=O)/C(=C/c3ccc(Br)o3)S2)cc1	-0.6%	21.1%	3.7%	?	-8.9%	8.8%
C=C1C(=O)OC2C=C(CO)C3OC3C3OC3(C)CC(OC(=O)/C(=C/C)COC(C)=O)C12 (stereo not given)	31.6%	nt	-52.3%	nt	nt	nt
CC(=O)N(C)c1ccc(N=Nc2c(C)[nH]n(-c3ccccc3)c2=O)cc1	15.3%	20µM*	20.9%	8.9%	?	4.5%
COc1ccc(-c2noc(CSc3nc(N)c(-c4ccccc4)c(=O)[nH]3)n2)cc1	-37.3%	85.2%	-13.5%	16.4µM*	-28.1%	0.8%
O=C1CN(S(=O)(=O)c2cccc(Cl)c2Cl)CCN1	4.8%	nt	-0.2%	-3.4%	nt	-2.0%
SMILES	uPA surface inh	RORgamma inh	Integrin act MD	BCR signal inh	VP16 counter	Mito fusion yeast
S=C(NCCCc1ccccc1)NC1CCCCC1	0.2%	4.47µM*	-6.8%	?	7.08µM*	-7.8%
O=C(N/N=C/C=C/c1ccccc1)c1ccccc1Br	0.3%	3.16µM*	0.0%	?	?	-1.2%
CCCCC(C)(C)[C@H](O)/C=C/[C@H]1[C@H](O)CC(=O)[C@@H]1C/C=C\CCCC(=O)O	nt	2.5%	nt	nt	-3.1%	nt
Cc1ccc(/C=N/Nc2ccc3c(C(F)(F)F)cc(C(F)(F)F)nc3n2)cc1	0.3%	-29.9%	-13.7%	3.1%	0.5%	-1.1%
COC(=O)N1CCC[C@@]2(CCN(C(=O)Nc3cccc(F)c3)C2)C1	nt	23.3%	nt	nt	4.6%	nt
Clc1cccc(-c2ccc(CNCc3ccccn3)o2)c1	-5.6%	11.2µM*	28.7%	7.2%	?	-8.8%
O=C(NC(=S)Nc1ccc(Oc2ccccc2)cc1)c1ccc(Cl)cc1	-6.7%	8.91µM*	10.6%	?	?	14.0%
COc1cccc(NC(=S)NNC(=O)Cn2nc([N+](=O)[O-])cc2C)c1	-7.9%	-26.2%	?	?	-1.0%[10 µM]	5.3%
O=C(c1cc(COc2ccc3ncccc3c2)on1)N1CCCC1	-1.6%	?	-36.2%	-0.3%	12.6µM*	0.0%
CCN1/C(=C(\O)c2ccccc2)C(=O)c2ccccc2S1(=O)=O	-6.4%	10µM*	-10.6%	?	?	14.7%
Cc1ccnn1CCC(=O)N1CCCC(N2CCN(c3cccc(Cl)c3)CC2)C1 (stereo not given)	3.1%	28.8%	-2.3%	?	1.4%	1.4%
Cc1ccc(-c2nc3n(n2)Cc2ccccc2-3)cc1	-9.2%	?	-24.0%	?	10µM*	6.2%
COC(=O)c1ccc(Oc2cc(C)nc(-n3nc(C)cc3C)n2)cc1	nt	0.282µM*	-8.1%	?	3.16µM*	-0.9%
O=C(Cn1cccc1C(=O)c1ccccc1)NCCCc1ccccc1	2.5%	2.8%	3.98µM*	-7.2%	0.2%	7.0%
CCCC[C@H](NC(=O)[C@@H]1CCCN1C(=O)[C@H]1CCCN1C(=O)[C@H](Cc1ccccc1)NC(=O)[C@@H](Cc1c[nH]c2ccccc12)NC(=O)[C@H](C)NC(=O)[C@H](CCCN=C(N)N)NC(=O)OC(C)(C)C)C(N)=O	nt	12.5%	nt	nt	-2.1%	nt
O=C(CCCn1c(=S)[nH]c2cc3c(cc2c1=O)OCO3)N1CCN(c2ccccn2)CC1	4.0%	12.6µM*	-21.2%	-10.4%	?	3.5%
COc1ccc(-c2ccc(CN3C(CC(C)C)C(=O)N(Cc4cn(CCC5OCCCO5)nn4)CCS3(=O)=O)cc2)cc1OC (stereo not given)	nt	nt	-16.3%	nt	nt	nt
COc1ccc(-c2nnc(NC(=O)c3ccc(S(=O)(=O)N4CCc5ccccc5C4)cc3)o2)cc1	-6.0%	0.126µM*	-14.4%	-0.9%	0.251µM*	2.7%
CN(CC(=O)Nc1ccc2c(c1)OCO2)S(=O)(=O)c1cccs1	1.9%	10.6%	5.9%	-3.7%	20.4%	13.3%
